Measurements reported in the OligoGym collection.

Target: CHRNE
Test: pooled miR-30 sensor sort-seq; sequence = guide strand
Details: shRNA
Note: reference of the scale not given here.

Sequence	sensor-assay potency score (higher = more potent)
TTTTTCAAAATCAATTTCCTAC	-0.288
TTCAGTATCAGCTCCTCCGCGC	-0.412
TAATCCTGCCAATCGATTCCAA	-0.67
TTCCAGCACAATCTCTGGCAGC	-0.813
ATAGTTGTTGAAGAGATGGTGA	0.0987
TCAAACACGAGCTCGCTCCGTG	-0.0514
TAGGTGACCTCCACTGCGCAGA	-0.727
TTAATGACGTAGAAGAGCGGCT	-0.711
TAGATGACGTCAGTCTCCCCTG	-0.628
TTGCCGTCGTTGTCTACGGCAA	-1.16
TCTTGTTGATGGTCTTGCCGTC	0.0404
TAGAAGAGCGGCTTCCGGCGGA	0.192
TATACCCCCAAAGTCGTCCTTG	-0.579
TTGCTTTCTGTCAGTACTGTAG	-0.702
TTGTTTTCCAGCACAATCTCTG	-0.404
TCGATCTTGTTGATGGTCTTGC	0.161
TTCACGGCATCCACACAGCAGC	-0.899

Target: CHST7
Test: as above
Details: shRNA

Sequence	sensor-assay potency score (higher = more potent)
TCCTTGATGACCACCACCGGGT	-1.07
TTGGGAACCGAGGAGACTGGTT	-0.796
AACAGCAGCGCGAACTTGCAGT	-0.918
TAAATATCCACATTGCACTGTC	0.728
TTACTGGAAACTTCATCTCAAC	-1.13
TTTTCGTCCAGACACCTGCTGG	-1.07
TACCAAATCACATCTCTTCTTT	-0.0966
TACAAGTAGAAAACGTCCGGGT	0.0569
TAGATGTGCTGCTTCTCGCGAG	-0.296
TTGGTAGCAAGTCAAGTCCCAG	-1.13
ATACAAGTAGAAAACGTCCGGG	0.117

Target: CHSY1
Test: as above
Details: shRNA

Sequence	sensor-assay potency score (higher = more potent)
TTTATCTTTGGGTTCTTTGTGC	0.332
TTGCTCGACATCGCTGAAGGAA	-0.494
TTTTGCTGAAAGTCTGCTGTAA	-0.0624
TAAATCTCACAAACATGTCGAA	-0.309
TGTATTTGCTCGACATCGCTGA	0.246
TTGAAGTCAATGATGCGCCCTC	-0.291
TTCTTTGTGCTCACTCTTCGAC	-0.347
TTTCCCACTATAAACAATCTTT	-0.597
TTAACAATCACAACAGAACATT	-1.42
TTTTACTGTAACTTGGATCATT	-0.393
TTGTGCTCACTCTTCGACCCAG	-0.424
TTGTCTTGGACCATGTTCTGTA	0.134
